From PubChem BioAssay
Hits are enriched below; roughly 9.4% of the tested compounds scored in any of these assays.
AMA1 RON2 block: qHTS for Inhibitors of AMA1-RON; Towards Development of Antimalarial Drug Lead: Primary Screen. Plasmodium falciparum AMA1 (3D7) - RON2 peptide interaction. AlphaScreen AMA1-biotinylated RON2 peptide binding. Potency, µM (doses to about 58.2 µM), inactives show at the top dose activity change, negative = inhibition, hits mostly inhibitors. hit rate 0.2% among 360,000. AID 720542, 2013;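 note: 0% = vehicle wells and -100% = peptide control; nearly all actives have a fitted effect of over 45% in size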
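AMA1 (3D7) with his tag at 25 nM final met compounds first, then biotinylated RON2 peptide at 25 nM; detection used donor plus acceptor beads, 10 µg/mL apiece, read by AlphaScreen after 30 min at room temperature.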
SARS PLpro yeast: qHTS of Yeast-based Assay for SARS-CoV PLP | S. cerevisiae expressing SARS-CoV PLpro, growth rescue | Potency, µM (titrated, usually from 32.9 µM), for the others: at the top dose activity, positive = growth rescue, hits mostly activators | hit rate 0.19% among 330,000 | AID 485353, 2010; calls by dose curve; note: 0% is about no effect; nearly all actives have a fitted effect of over 55% in size
Pf growth 96h: Primary qHTS for delayed death inhibitors of the malarial parasite plastid, 96 hour incubation. P. falciparum luciferase reporter growth, 96 h. Potency, µM (doses to about 28.7 µM), for the others: at the top dose activity change, negative = inhibition, hits mostly inhibitors. hit rate 6.9% among 320,000. AID 504834, 2011; note: % is set by controls: 0 for no effect and ±100 for the full control effect
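Luminescence readout: decreased luciferase signal marks inhibited growth of reporter-expressing P. falciparum in infected red cells (2% hematocrit, 0.05% parasitemia final), exposed to compound two generations (96 h, 37 C, 5% CO2).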
Pf growth 48h: Primary qHTS for delayed death inhibitors of the malarial parasite plastid, 48 hour incubation | AID 504832, 2011 | Potency, µM (series often up to 28.7 µM), without a hit: at the highest dose activity change, negative = inhibition, hits mostly inhibitors | hit rate 5.9% among 310,000 | P. falciparum luciferase growth in erythrocytes, 48 h; note: % is set by controls: 0 for no effect and ±100 for the full control effect
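First compound was added to culture medium, then infected red cells at 0.1% parasitemia and 2% hematocrit (final). After incubation at 37 C under 5% CO2, luciferase detection reagent was dispensed and light output recorded.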
* = called active by the depositor; i = inactive; ? = inconclusive; . = not tested or not shown; [ ] = remark or other dose. Unless noted, calls come from the whole dose curve; as a rule, active = well fitted curve in the direction sought with a large enough effect; inconclusive = small, poorly fitted or top-dose-only effect, or another doubt; inactive = no such curve, though single readings can be large; an effect the other way counts as inactive or inconclusive. Potency is the fitted concentration of half-maximal effect.

SMILES	AMA1 RON2 block	SARS PLpro yeast	Pf growth 96h	Pf growth 48h
Cn1nc(C(C)(C)C)c([N+](=O)[O-])c1C(=O)Nc1cccc2ccccc12	-3%	0%	12µM*	12µM*
COc1ccc2oc(-c3ccc(NC(=O)c4ccc(N5CCOCC5)c([N+](=O)[O-])c4)cc3)nc2c1	1%	12%	?	2.3µM*
O=[N+]([O-])c1ccc(-c2nc(NCc3cccnc3)c3ccccc3n2)cc1	2%	-1%	15µM*	1%
C=CCn1c(SC(C)C(=O)NCCC2=CCCCC2)nc2ccccc2c1=O (stereo not drawn)	5%	3%	13µM*	.
O=S(=O)(NC1CCCCC1N1CCN(c2ccc(F)cc2)CC1)c1ccc(Cl)cc1 (stereo not drawn)	-11%	-19%	?	13µM*
Cc1cc(Cl)c2oc(C(=O)NCCN3CCCCC3CO)c(C)c2c1 (stereo not drawn)	23%	4%	13µM*	?
Cc1ccccc1CN1CCN(C(=O)[C@H]2O[C@@H](n3ccc(=O)[nH]c3=O)[C@H](O)[C@@H]2O)CC1	-2%	.	.	.
C[N+]1(CC(COCc2ccccc2)OC(=O)Cc2ccccc2)CCOCC1 (stereo not drawn)	-9%	-8%	?	13µM*
O=S(=O)(Nc1cccnc1)c1cccc(Cl)c1	0%	7%	.	6%
O=C(NC1CCCCC1)C1CC(=O)N(c2ccccc2)C1 (stereo not drawn)	-21%	3%	3.3µM*	9%
O=C(COC(=O)c1cccc(S(=O)(=O)N2CCOCC2)c1)NCc1ccc2c(c1)OCO2	-5%	10%	.	.
COc1ccc(-c2cc(C(=O)Nc3ccc(C(N)=O)cc3)c3ccccc3n2)cc1	0%	-1%	?	-28%
CCN(CC)S(=O)(=O)c1ccc(C)c(NC(=S)NC2CCCCC2)c1	-7%	1%	?	15µM*
CCCS(=O)(=O)c1c(S(=O)(=O)CCC)c2c(C)cccn2c1C(=O)OC	-6%	3%	6%	-2%
COc1ccc(C(=O)C(CCC(CNC(C)(C)C)C(=O)c2ccc(OC)cc2)CNC(C)(C)C)cc1 (stereo not drawn)	0%	-33%	?	7.4µM*
COc1ccc(NC(=O)C2CCCN(S(=O)(=O)c3c(C)n[nH]c3C)C2)cc1OC (stereo not drawn)	9%	3%	11%	2%
O=C(c1ccc(F)cc1)[C@@H]1[C@@H](C(=O)c2ccccc2)[C@@]2(C(=O)Nc3ccccc32)[C@H]2c3ccccc3C=CN12	.	-5%	5.2µM*	?
CC(C)Oc1ccc(C2CC(=O)NC2=O)cc1 (stereo not drawn)	0%	-2%	4.1µM*	24%
CCCN1C2CCCC1CC(NC(=O)Nc1cccc(C(C)=O)c1)C2 (stereo not drawn)	2%	-2%	?	?
O=C(CCS(=O)(=O)c1ccccc1)Nc1nc2cc3c(cc2s1)OCO3	-5%	0%	-23%	1%
Cc1cccc(C2c3[nH]c4ccccc4c3CCN2C(=O)c2nn(C)c(=O)c3ccccc23)n1 (stereo not drawn)	-24%	0%	8.3µM*	?
Cc1ccc(OCc2nnc(NC(=O)c3ccco3)s2)cc1	18%	-6%	5%	.
CCOc1ccc(S(=O)(=O)N2CCCCC2)c2ccccc12	0%	-40%	?	-11%
N=c1c[n+](N2CCOCC2)[n-]o1	7%	4%	3%	-6%
Nn1c(SCC(=O)Nc2ccc3c(c2)OCCO3)nnc1C(F)(F)F	8%	-11%	-1%	9%
SMILES	AMA1 RON2 block	SARS PLpro yeast	Pf growth 96h	Pf growth 48h
O=C(NCc1ccco1)C(=O)NCc1ccccc1Cl	-11%	-3%	?	21%
CCCc1nc2oc3c(NCC4CCCO4)ncnc3c2c2c1COC(C)(C)C2 (stereo not drawn)	-8%	-1%	12%[5.75 µM]	-26%
CC(NC(=O)CSc1nc2sc3c(c2c(=O)n1-c1ccccc1)CCCC3)c1ccccc1 (stereo not drawn)	-4%	-2%	-25%	12µM*
O=C(NCCCN1CCCC1)c1ccc2c(c1)N(Cc1ccccc1F)C(=O)c1ccccc1S2(=O)=O	-10%	-4%	-18%	10µM*
COc1ccc(N2CCN(CCNC(=O)Nc3cc(Cl)ccc3OC)CC2)cc1	-16%	0%	?	-18%[0.00184 µM]
Cc1ccc2c(c1)c(=O)c1c3n2CCN(C(=O)CCl)C3CC1 (stereo not drawn)	-1%	12%	5.2µM*	.
COCCn1nnnc1C(c1cc2cc(C)ccc2[nH]c1=O)N1CCN(C2CCCCC2)CC1 (stereo not drawn)	11%	8%	.	17%
O=C1CSC2(CCN(CCCN3c4ccccc4Sc4ccc(Cl)cc43)CC2)N1	.	.	8.5µM*	?
CCOC(=O)Cc1csc(NC(=S)NC(=O)CC(C)C)n1	27%	-32%	0%	-17%
COc1ccc(C(=O)NCCc2c[nH]c3ccccc23)cc1[N+](=O)[O-]	-15%	0%	13µM*	0%
CCn1cc(/C=C(\NC(=O)c2ccc(OC)cc2)C(=O)N2CCN(C)CC2)c2ccccc21	-11%	9%	13µM*	?
CCOc1nc(NCCO)nc(NCCC2=CCCCC2)n1	-11%	1%	8.3µM*	?
COc1ccc(/C=N/NC(=O)c2ccoc2C)cc1COc1c(C)cccc1C	2%	-39%	10µM*	?
O=C(c1cc(Sc2cccc(Cl)c2)nc2ccccc12)N1CCN(c2ccccn2)CC1	12%	-2%	?	?
CC(=O)N1CCN(c2ccc(NC(=O)c3cccc(Cl)c3)cc2)CC1	-2%	-1%	0%	98%
CC(C)CNC(=S)N1CCC(NC(=O)c2ccco2)CC1	21%	-3%	12µM*	-3%
COc1ccc(CC(=O)NC(c2ccccc2)c2ccc(C)cc2)c(OC)c1 (stereo not drawn)	-8%	4%	?	10µM*
N#Cc1ccc(OCc2nnc(SCC(=O)N3CCCc4ccccc43)n2-c2ccccc2)cc1	-11%	2%	3.3µM*	15µM*
Cc1cc(NC(=O)CSc2ccc3nnc(-c4ccccn4)n3n2)no1	-28%	4%	12µM*	?
COc1ccc(Nc2cc(Cl)nc(N)n2)cc1	-7%	-1%	6%	73%
Cc1ccc(NC(=O)C2(C)Cc3ccccc3C(=O)O2)cc1 (stereo not drawn)	1%	0%	24%	2%
O=C1C2C3C=CC(CC3)C2C(=O)N1c1ccc(Br)cc1 (stereo not drawn)	0%	.	.	.
CC1=C(C(N)=O)C(c2cccs2)n2nc(-c3cccc(C)c3)nc2N1 (stereo not drawn)	19%	-1%	10µM*	-17%
COC(=O)c1ccc(-n2nnnc2SCC(=O)Nc2cc(OC)ccc2OC)cc1	-8%	-4%	?	26%
O=C(O)CSc1cccc[n+]1[O-]	-9%	.	22%	19%
CS(=O)(=O)c1ccc(Cl)c(NC(=O)CNC(=O)c2ccc3c(c2)OCO3)c1	3%	4%	.	.
Cc1cc(NC(=O)CSc2nnc(NC(=O)C3CC(=O)N(c4ccccc4C)C3)s2)no1 (stereo not drawn)	12%	17%	-12%	-16%
CCCOc1cccc(C2/C(=C(/O)c3ccccc3)C(=O)C(=O)N2CCN(C)C)c1 (stereo not drawn)	15%	?	?	-3%
COc1ccc(C(=O)Nc2ccccc2-c2nnn(CC(N)=O)n2)cc1	-6%	.	.	.
CCOC(=O)C1=NN(c2ccccc2C)C2=NC(C)=C(C(=O)OC)C(c3cccc(OC)c3)N12 (stereo not drawn)	-5%	-44%	?	-3%
